Source: PubChem
Shown is part of a subset that was picked to be rich in hits.
ROC1-CUL1 inh: blocks human RBX1-Cullin-1 di-ubiquitin formation; P62877+Q13616; in vitro K48 di-Ub FRET, acceptor:donor ratio, 45 min; inhibition, % at 10 µM; hit rate 0.6% among 140,000; in the data active means inhibition above about 25%
Target sequence (P62877 whole entry, looked up): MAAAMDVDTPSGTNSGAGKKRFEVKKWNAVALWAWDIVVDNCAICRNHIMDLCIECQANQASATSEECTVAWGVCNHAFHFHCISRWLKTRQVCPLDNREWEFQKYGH
Target sequence (Q13616 whole entry, looked up): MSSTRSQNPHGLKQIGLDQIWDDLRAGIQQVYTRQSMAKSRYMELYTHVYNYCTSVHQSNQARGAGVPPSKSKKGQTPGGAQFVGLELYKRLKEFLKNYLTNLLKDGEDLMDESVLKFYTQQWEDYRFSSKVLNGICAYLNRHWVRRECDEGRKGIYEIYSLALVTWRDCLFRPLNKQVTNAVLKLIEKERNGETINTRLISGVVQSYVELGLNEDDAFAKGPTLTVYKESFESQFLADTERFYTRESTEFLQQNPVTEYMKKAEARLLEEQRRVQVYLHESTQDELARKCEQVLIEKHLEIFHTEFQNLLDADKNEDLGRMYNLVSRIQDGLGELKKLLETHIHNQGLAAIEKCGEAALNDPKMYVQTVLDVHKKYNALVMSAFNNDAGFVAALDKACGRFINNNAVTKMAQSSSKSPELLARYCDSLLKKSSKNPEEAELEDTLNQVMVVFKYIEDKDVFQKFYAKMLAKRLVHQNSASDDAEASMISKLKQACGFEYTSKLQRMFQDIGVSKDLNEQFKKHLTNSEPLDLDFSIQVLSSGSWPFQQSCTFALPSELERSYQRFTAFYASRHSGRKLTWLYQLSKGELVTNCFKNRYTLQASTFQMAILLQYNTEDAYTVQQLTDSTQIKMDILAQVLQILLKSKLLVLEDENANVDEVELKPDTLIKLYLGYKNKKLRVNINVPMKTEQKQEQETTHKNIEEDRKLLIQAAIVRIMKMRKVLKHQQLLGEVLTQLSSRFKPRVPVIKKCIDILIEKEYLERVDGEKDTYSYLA
The depositor's hits bear a star.

Screening CN(CCC(=O)/C=C/c1cccc(F)c1)CCc1ccc2c(c1)OCO2 returned ROC1-CUL1 inh 49.6*.
Screening CN(C)c1nc(SCC(N)=O)nc(N(C)C)n1 returned ROC1-CUL1 inh 6.9.
N#C/C(=C/c1ccc([N+](=O)[O-])o1)C(=O)O was read as ROC1-CUL1 inh 73.2*.
COc1cc(/C=C/c2nn(-c3ccc(Br)cc3)c3c(=O)ccccc23)cc(OC)c1OC was read as ROC1-CUL1 inh 5.8.
Screening CCOc1cc(/C=C2/SC(=S)N(C(CCC(=O)O)C(=O)O)C2=O)ccc1O (stereo not drawn) returned ROC1-CUL1 inh 13.5.
`O=C1/C(=C/c2ccoc2)CCC/C1=C\c1ccoc1` gave ROC1-CUL1 inh 97.0*.
CCON1N=C(OCC(=O)c2ccccc2)Oc2ncn(-c3ccc(OC)cc3)c21 was read as ROC1-CUL1 inh -3.4.
Screening CCCCC(CC)C(=O)Nc1nnc(SCC)s1 (stereo not drawn) returned ROC1-CUL1 inh -4.3.
For CC1=NC2=C(C(=O)CC(C)(C)C2)C(c2ccc(OCc3ccccc3)cc2)C1C#N (stereo not drawn) the results were ROC1-CUL1 inh -2.5.
For O=C(CSc1nc2ccccc2nc1SCC(=O)c1ccccc1)c1ccccc1 the results were ROC1-CUL1 inh -3.8.
CCOC(=O)C1=C(C)N=c2s/c(=C\c3cc(Cl)ccc3O)c(=O)n2C1c1ccc(OCC)cc1 (stereo not drawn) was read as ROC1-CUL1 inh 6.2.
Screening Cc1ccc(OCC(=O)N2CC(C)CC(C)C2)c(C)c1 (stereo not drawn) returned ROC1-CUL1 inh -4.3.
`Cc1ccc(NC(=O)CN2C(=O)S/C(=C\c3cccn3-c3cccc(C(=O)O)c3)C2=O)cc1C` gave ROC1-CUL1 inh 48.1*.
For N#CC1=CC2CCCC2=NC1=S (stereo not drawn) the results were ROC1-CUL1 inh 105.7*.
CN(C)CCC(C#N)c1ccccc1Sc1ccc(Cl)cc1 (stereo not drawn) was read as ROC1-CUL1 inh -0.2.
Screening Cc1ccc(OCC(=O)Nc2ccccc2C(=O)OCC(=O)c2ccccc2)cc1C returned ROC1-CUL1 inh 3.1.
`C=CCN1C(=O)NC(=O)/C(=C/c2ccccc2OCc2ccc(Cl)cc2Cl)C1=O` gave ROC1-CUL1 inh -5.2.
CCCCN1C(=O)C(=Cc2ccco2)C(=O)N(CCCC)C1=S was read as ROC1-CUL1 inh 98.9*.
O=C1SC(SCc2ccccc2Cl)=N/C1=C\c1ccc(C(=O)O)cc1 was read as ROC1-CUL1 inh 54.2*.
`CN(C)C(=S)c1ccc(C(=S)N(C)C)s1` gave ROC1-CUL1 inh -3.3.
`CCN1C(=O)S/C(=C/c2ccc(-c3cc(C(=O)O)ccc3C)o2)C1=O` gave ROC1-CUL1 inh -0.3.
For NC(=O)CCN1CCN(C2Cc3cc(Cl)ccc3Sc3cc(F)ccc32)CC1 (stereo not drawn) the results were ROC1-CUL1 inh -1.5.
Screening O=C(O)COc1ccc(CC2=NC(=S)NC2=O)cc1 returned ROC1-CUL1 inh 6.8.
`CCSC1=N/C(=C\c2ccc(C(=O)O)cc2)C(=O)S1` gave ROC1-CUL1 inh 3.4.
COc1ccc(-c2ccc(/C=C(/C#N)S(=O)(=O)c3ccccc3)o2)cc1 was read as ROC1-CUL1 inh 28.8*.
CCOC(=O)C1=C(c2ccccc2)N=c2s/c(=C/c3ccccc3O)c(=O)n2C1c1cccc(OC)c1 (stereo not drawn) was read as ROC1-CUL1 inh 0.9.
Screening COC(=O)c1cccc(-c2ccc(/C=C3/C(=O)NN(c4ccc(C)cc4)C3=O)o2)c1 returned ROC1-CUL1 inh 14.8.
O=C(CCC1CCN(C(=O)c2ccc(Cl)s2)CC1)NCc1cccnc1 was read as ROC1-CUL1 inh 9.5.
`Cc1cccc(C)c1NC(=O)CN1C(=O)S/C(=C\c2cccn2-c2cccc(C(=O)O)c2)C1=O` gave ROC1-CUL1 inh -2.7.
`CCOC(=O)C1(Cc2ccc(F)cc2)CCCN(C(=O)c2cc(CC(C)C)[nH]n2)C1` (stereo not drawn) gave ROC1-CUL1 inh 2.2.
CCOC(=O)C1C(C)=NC2=C(C(=O)CC(C)(C)C2)C1c1ccc(N(CC)CC)cc1 (stereo not drawn) was read as ROC1-CUL1 inh 0.6.
For Cc1ccccc1NC(=O)CN1C(=O)S/C(=C/c2ccccc2)C1=O the results were ROC1-CUL1 inh -0.6.
`O=C(NC1=NN(c2c(Cl)cc(Cl)cc2Cl)C(=O)/C1=C/c1ccc(O)cc1)c1cccc([N+](=O)[O-])c1` gave ROC1-CUL1 inh 59.6*.
For COc1c(C#N)c(OC)c(OC)c(C#N)c1OC the results were ROC1-CUL1 inh 6.3.
For CCCCN1C(=O)C(=C/C=C/c2ccco2)C(=O)N(CCCC)C1=S the results were ROC1-CUL1 inh 31.2*.
For COc1ccc(C2C3=C(N=c4s/c(=C/c5cccc(OC)c5O)c(=O)n42)c2ccccc2CC3)cc1 (stereo not drawn) the results were ROC1-CUL1 inh -8.8.
Screening CS(=O)(=O)C(C(=O)c1ccccc1)C(=O)c1ccccc1 returned ROC1-CUL1 inh -4.8.
COc1ccc(OCc2nnc(SCC(=O)Nc3ccc(C)cc3)n2C)cc1 was read as ROC1-CUL1 inh 6.4.
CCCCCn1c(N/N=C\c2ccc(N(C)C)cc2)nc2c1c(=O)[nH]c(=O)n2C was read as ROC1-CUL1 inh 10.7.
Screening O=C(O)c1cccc(-c2ccc(/C=C3\SC(=S)N(c4cccc(F)c4)C3=O)o2)c1 returned ROC1-CUL1 inh 94.0*.
Screening COc1ccc(C(=O)NC(C)C)cc1C returned ROC1-CUL1 inh -1.5.
CCC1C(=O)C=C2N(C1=O)c1ccccc1C2(C)C (stereo not drawn) was read as ROC1-CUL1 inh 9.4.
`O=C1NC(=O)C(=Cc2cc(Br)c(I)o2)C(=O)N1` gave ROC1-CUL1 inh 79.7*.
Screening CCc1ccc(N=C2NC(=O)/C(=C\c3cc(Cl)c(OCC#N)c(OC)c3)S2)cc1 returned ROC1-CUL1 inh 7.7.
For COC(=O)CCC(=O)N1CCCC(C(=O)c2ccc3ccccc3c2)C1 (stereo not drawn) the results were ROC1-CUL1 inh -0.4.
`O=C1/C(=C/c2cccc(Cl)c2Cl)SC(=S)N1c1cccc(Cl)c1` gave ROC1-CUL1 inh -8.9.
Screening CCOC(=O)C1=C(c2ccccc2)N=c2s/c(=C\c3cc([N+](=O)[O-])ccc3O)c(=O)n2C1c1cccc(OC)c1 (stereo not drawn) returned ROC1-CUL1 inh 59.8*.
For CCCCC(=O)Nc1ccccc1C(=O)OC the results were ROC1-CUL1 inh -2.6.
CCOC(=O)c1nn(-c2ccc(C)cc2)c(N=Nc2ccc3c(c2)OCCO3)c1O was read as ROC1-CUL1 inh -0.6.
`Ic1ccc2scc(CN3CCCCC3)c2c1` gave ROC1-CUL1 inh -4.5.
CCc1cccc(C)c1N1C(=O)CC(Cl)C1=O (stereo not drawn) was read as ROC1-CUL1 inh 6.4.
Screening N#CC1(C#N)CCc2cc(-c3ccccc3)cnc21 returned ROC1-CUL1 inh -0.3.
`COCC(=O)N1CCC(Oc2ccccc2C(=O)N2CCCC(C(=O)CC(C)C)C2)CC1` (stereo not drawn) gave ROC1-CUL1 inh -3.5.
Screening CCCCCCCCCCCCCCCCCCN(C)c1ccc(/C=C/c2cc[n+](C)cc2)cc1 returned ROC1-CUL1 inh 7.1.
`CC(=O)c1ccc(NC(=O)/C=C/c2ccc(C)o2)cc1` gave ROC1-CUL1 inh 7.1.
Screening CCCCC(=O)Nc1ccccc1NC(=O)C(C)C returned ROC1-CUL1 inh -2.5.
`Cc1cccc2oc3ccccc3c(=O)c12` gave ROC1-CUL1 inh 0.0.
`CCOCC(=O)Nc1ccccc1OC` gave ROC1-CUL1 inh 0.9.
Screening Cc1ccc(Cl)c(Sc2ccncc2S(=O)(=O)NC(=O)c2ccc(Cl)cc2)c1Cl returned ROC1-CUL1 inh 7.5.
For NC(=O)Cn1cc(/C=C2\SC(=Nc3ccccc3)N(C3CCCC3)C2=O)c2ccccc21 the results were ROC1-CUL1 inh -5.7.
